Test results as given in PubChem BioAssay (NCI).
About 83,000 compounds went through this panel and 20% of them were active in at least one assay; those are over-represented in the sample as a whole.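 Each cell line was grown in a 96-well plate and treated with one concentration of compound for 48 hours. Values below 10 were considered active.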 Values without a mark were called inactive. Active and inactive are the calls of the source.

The molecules below were run on EKVX NSCLC (assay: NCI-60 one-dose screen, 48 h (100 = growth as untreated, 0 = no growth, -100 = all killed)). Details: 10 µM unless noted.
Description: Growth inhibition of the EKVX human Non-Small Cell Lung tumor cell line is measured as a screen for anti-cancer activity. Cells are grown in 96 well plates and exposed to the test compound for 48 hours. Compounds are tested at a single concentration, which is 10^-5 M for most compounds. The reported endpoint is percent growth (GI% or GIPRCNT), where numbers from 0 - 100% represent growth inhibition, and numbers from -100% - 0 represent cell death. For example, a value of 40 represents 60% growth inhibition. A value of 0 means no net growth occurred over the course of the experiment. A value of -40 indicates 40% of cells at the beginning of the experiment died by the end of the experiment. A value of -100 means all cells are dead at the end of the experiment.
NCI-60 Human Tumor Cell Lines Screen was performed using the standard one-dose NCI protocol, which is described in more detail at https://dtp.cancer.gov/discovery_development/nci-60/default.htm.
Compounds with GIPRCNT values below 10 were considered active. Activity score was based on GIPRCNT using the following formula: […]
Score is 0 for GIPRCNT values of 100 or above, 50 for GIPRCNT values of 0, and 100 for GIPRCNT values of -100.

Q: How did the growth turn out when `CS(=O)(=O)c1ccc(-c2nc3ccccn3c2/C=N/Nc2nc(-c3ccc(Br)cc3)cs2)cc1` was run?
A: 97.8%

Q: How did the growth turn out when `O=C(O)CCCCCN1C(=O)/C(=C/c2ccc(O)c(O)c2)SC1=S` was run?
A: 97%

Q: `CCOc1ccc([C@H]2C(C(=O)c3ccc(Cl)cc3)C3(N[C@@H]2c2ccccc2)C(=O)Nc2ccc(Br)cc23)cc1` (stereo not given in full) was tested. Which growth did it give?
A: 33.6%

Q: How did the growth turn out when `C/C(=N/NC(N)=S)c1ccc(Nc2nc(SCC(C)C)nc(-c3ccc(F)cc3)c2C#N)cc1` was run?
A: -0.0417% (active)

Q: Which growth does the source give for `COC1CCN(Cc2ccc3c(NNC(=O)c4cnccn4)nc4cc(F)ccc4n23)C1` (stereo not given) here?
A: 29.9%

Q: For `COc1cc(/C=C/C(=O)c2cc(OC)c(OC)c(OC)c2)ccc1OCc1ccc(F)cc1`, which growth is on record?
A: 51.2%

Q: `C#Cc1nc(C2=C(C)C(OC(C)=O)/C(=N/OC(C)=O)C2)cs1` (stereo not given) was tested. Which growth did it give?
A: 9.96% (active)

Q: How did the growth turn out when `COc1cc(-c2nc3ccc(-c4nnc(SCC(=O)Nc5ccc(C(=O)/C=C/c6ccc(Cl)cc6)cc5)o4)cc3[nH]2)cc(OC)c1OC` was run?
A: 99.5%

Q: `Cc1ccc2ccc3ccc(C)nc3c2n1.Cc1ccc2ccc3ccc(C)nc3c2n1.Oc1c(Cl)cc(Cl)c2ccc(CN3CCCCC3)nc12.[Ru]` was tested. Which growth did it give?
A: -64.9% (active)

Q: `CCN1CCN(S(=O)(=O)c2oc(-c3ccc(Cl)cc3)nc2C#N)CC1` was tested. Which growth did it give?
A: 95.6%

Q: Which growth does the source give for `Nc1cc(-c2c[nH]c3ccccc23)nc2cc(-c3c[nH]c4ccccc34)nn12` here?
A: 74.5%

Q: How did the growth turn out when `COc1cc2cc(Oc3ccc(NC(=O)c4cccc(C(F)(F)F)c4)cc3)c(C)nc2cc1OCCN1CCCCC1` was run?
A: 93.2%

Q: `O=C(N/N=C/c1ccc[nH]1)c1[nH]c2ccc(Br)cc2c1-c1ccccc1` was tested. Which growth did it give?
A: 24.4%

Q: With `N#Cc1c(-c2ccc(F)cc2)nc2c(C#N)c(Nc3ccccc3)nn2c1N` as the molecule, how does the growth read?
A: 92.8%

Q: For `COc1cc(/C=C/C(=O)c2cc(OC)c(OC)c(OC)c2)ccc1OCc1ccccc1`, which growth is on record?
A: 51.6%

Q: `Cn1ccnc1C(=O)/C=C/c1ccc(NC(=O)Nc2ccc(F)cc2)cc1` was tested. Which growth did it give?
A: 39.3%

Q: For `Cc1c(Nc2nnc(SCC(=O)Nc3sc4c(c3C#N)CCCC4)s2)c(=O)n(-c2ccccc2)n1C`, which growth is on record?
A: 97.4%

Q: With `Nc1cc(-c2c[nH]c3ccc(Cl)cc23)nc2cc(-c3c[nH]c4ccc(Cl)cc34)nn12` as the molecule, how does the growth read?
A: 54.4%

Q: `C/C(=N\NC(N)=O)c1c(O)sc(=O)[nH]c1=O` was tested. Which growth did it give?
A: 95.8%

Q: With `COc1cccc(-c2nn(-c3ccccc3)cc2-c2ccnc(N3CCN(C(=O)c4ccccc4)CC3)c2)c1` as the molecule, how does the growth read?
A: 103%

Q: `CCCC(=O)NC(c1ccc(N(CC)CC)cc1)c1cc(C)c2cccnc2c1O` (stereo not given) was tested. Which growth did it give?
A: 19.2%

Q: For `CS(=O)(=O)c1ccc(-c2nc3ccccn3c2/C=N/Nc2nc(-c3ccc(Cl)cc3)cs2)cc1`, which growth is on record?
A: 96.8%

Q: Which growth does the source give for `N#Cc1ccc(/C=N/NC(=O)c2[nH]c3ccc(Br)cc3c2-c2ccccc2)s1` here?
A: 25%

Q: How did the growth turn out when `COc1ccc(/C=N/NC(=O)c2[nH]c3ccc(Br)cc3c2-c2ccccc2)s1` was run?
A: 42.8%

Q: `CCOC(=O)c1c(NC(=O)c2cccc(C(F)(F)F)c2)sc2cc(O)ccc12` was tested. Which growth did it give?
A: 84.8%

Q: For `O=C(CSc1nnc(-c2ccc3nc(-c4ccc(Cl)cc4)[nH]c3c2)o1)Nc1ccc(C(=O)/C=C/c2ccc(Cl)cc2)cc1`, which growth is on record?
A: 93.8%

Q: With `O=C1[C@H]2Cc3c([nH]c4ccccc34)[C@@H](c3ccc(Br)cc3)N2C(=O)CN1C1CCN(Cc2ccccc2)CC1` as the molecule, how does the growth read?
A: 35.5%

Q: For `O=C1Nc2cc(Cl)ccc2/C1=C\c1ccc(OCc2ccc(Br)cc2F)cc1`, which growth is on record?
A: -18.9% (active)

Q: `CN(C)CCCNc1c2ccccc2nc2c1oc1ccc(Cl)cc12` was tested. Which growth did it give?
A: 43.5%

Q: With `C#Cc1nc(C2=C(C)C(OC(=O)CCC(=O)O)CC2)cs1` (stereo not given) as the molecule, how does the growth read?
A: 99.2%

Q: With `COc1cc(/C=C/C(=O)c2ccc(C)cc2)ccc1Oc1nc(NCCO)nc(N2CCOCC2)n1` as the molecule, how does the growth read?
A: 67.8%

Q: With `COC(=O)C1CCCN(S(=O)(=O)/N=C2\NC(=O)NC2=C(Cl)Cl)C1` (stereo not given) as the molecule, how does the growth read?
A: 104%

Q: Which growth does the source give for `N#Cc1c(-c2ccc(Cl)cc2)nc(SCc2ccc([N+](=O)[O-])cc2)nc1N1CCNCC1` here?
A: 51.9%

Q: `CC(C)(C)Nc1nc2c(OCCc3ccccc3)cccn2c1-c1ccc(Cl)cc1` was tested. Which growth did it give?
A: 5.46% (active)

Q: With `COc1ccc(/C=C2\SC(=Nc3cc(C)on3)NC2=O)cc1` as the molecule, how does the growth read?
A: 89.7%

Q: Which growth does the source give for `COc1ccc(N/N=C/c2c(-c3ccc(S(C)(=O)=O)cc3)nc3ccccn23)cc1` here?
A: 69.2%

Q: How did the growth turn out when `N#Cc1ccc(C(=O)CSc2nc(Nc3ccc(S(N)(=O)=O)cc3)c3ccccc3n2)cc1` was run?
A: 104%

Q: How did the growth turn out when `C=CCSc1ccc2c(c1)C(N1CCNCC1)=Nc1ccccc1O2` was run?
A: 79.7% [8.25 µM]

Q: `COc1ccc(C(=O)/C=C/c2ccc(OCc3ccc(Cl)cc3)c(OC)c2)cc1OC` was tested. Which growth did it give?
A: 62.2%

Q: Which growth does the source give for `NS(=O)(=O)c1ccc(Nc2nc(SCC(=O)c3ccc(Cl)cc3)nc3ccccc23)cc1` here?
A: 90.6%
